Results on 39 molecules are retold here after PubChem BioAssay AID720526 (National Center for Advancing Translational Sciences (NCATS), 2013).

The nature of this assay: qHTS Assay for NPC1 Promoter Activators: Hit Validation Using Renila Luciferase Read-Out for NPC1. The conditions noted are these: Huh7 NPC1 promoter-luciferase reporter, luminescence, 24 h; series mostly up to 76.9 µM. In outline: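 Luciferase reporter read-out: promoter activation measured by luminescence after 10 min with detection reagent at room temperature. Cells were Huh7 with a stable NPC promoter-luciferase construct, treated 24 h at 37 deg C.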
For orientation: qHTS replaces the single test concentration by a dilution series.

Inconclusive results are not listed. Where a call stands in place of a potency, no number is given. Active and inactive are the calls of the source. Calls follow the shape of the dose curve; as a rule, active = well fitted activation curve with a large enough effect; inconclusive = small, poorly fitted or top-dose-only effect; inactive = no such curve, though single readings can be large or run the other way.
Potency is read from the fitted curve at half-maximal effect.

As to `CC1(C)CC(=O)c2c(O)c(-c3ccccc3)c(=O)n(-c3ccccc3)c2C1`, the Potency result was “inactive”.

For `COc1ccc(-c2nnc(SCC(=O)/C(C#N)=C(\C)N)o2)cc1`, the Potency entry is “inactive”. In the case of `Cc1ccc(S(=O)(=O)/N=C(/Nc2ccccn2)c2ccc(Cl)cc2)cc1`, the Potency is 11.6 µM (active). Then `Cc1ccc2nc(Nc3ccc(Cl)cc3)c3nncn3c2c1`, with “inactive”; and `COc1ccccc1CNC(=O)COc1ccc(C)cc1`, with “inactive”.

In the case of `Cc1ccc(C(=O)Nc2nnc(S(=O)(=O)N3CCOCC3)s2)cc1`, the Potency entry is “inactive”. In the case of `O=C(CCCn1c(=O)oc2ccccc21)N1CCN(c2ccccn2)CC1` it was “inactive”; in that of `COc1ccccc1OCCCC(=O)NCc1ccco1`, “inactive”.

Regarding `Nc1ccccc1C(=O)N/N=C1/C2CN3CCN(C2)CC1(Cc1ccccc1)C3`, the Potency entry is “inactive”. Consider `CCOC(=O)c1ccc(NC(=O)Oc2cc(C)c(Cl)cc2C(C)C)cc1`, for which the Potency entry is “inactive”. In the case of `Cc1[nH]n(-c2cccc3ccccc23)c(=O)c1/C=N/c1sc2c(c1C#N)CCC2` it was “inactive”. On to `CCN(CC(=O)N(CC(C)C)c1c(N)n(CC(C)C)c(=O)[nH]c1=O)Cc1nc2ccccc2c(=O)[nH]1`, for which the Potency entry was “inactive”.

For the molecule `CCOC(=O)CSc1nc2cc(C)ccc2cc1C#N`, the Potency entry is “inactive”. Then `Cc1cc(C)c2c(N)c(C(=O)Nc3ccc([N+](=O)[O-])cc3)sc2n1`, with “inactive”. Regarding `O=C(CSc1ncccn1)Nc1cccc2ccccc12`, the Potency result is “inactive”. Then `COc1ccc(NC(=S)NNC(=O)c2cccs2)cc1`, with “inactive”; and `CC1CCc2sc(C(=O)NNC(=S)NC3CC3)cc2C1` (centres undefined), with “inactive”; and `CC(C)(C)NC(=S)NNC(=O)c1ccc2ncccc2c1`, with “inactive”.

Turning to `Cc1ccc(NC(=O)NC(=O)c2ccccc2)cc1F`, the Potency result is “inactive”. On to `Cc1ccc(C(=O)NC2CCN(CC(=O)Nc3c(C)cc(C)cc3C)CC2)cc1`, for which the Potency entry is “inactive”. For `COc1ccc(C(c2nnnn2CCc2ccccc2)N2CCN(C3CCCC3)CC2)cc1` (centres undefined), the Potency is 13 µM (active).

In the case of `CN(C)/C=N/c1c(C#N)cnn1-c1nc2ccccc2s1`, the Potency entry was “inactive”. `O=C(O)CSc1nnc(-c2ccncc2)n1CCc1ccccc1`: the Potency result is “inactive”. With `Cc1ccc(N(O)C(=O)NCCCCNC(=O)N(O)c2ccc(C)cc2)cc1`, the Potency result is “inactive”. In the case of `Cc1ccc(NC(=O)Nc2cccc3ccccc23)cc1` it was “inactive”. For `COc1ccc(/C=C\c2onc(C)c2S(=O)(=O)N2CCC(C(=O)NCCC(C)C)CC2)cc1`, the Potency result is “inactive”. Regarding `COC(=O)c1ccccc1NC(=O)c1cc(-c2cccs2)on1`, the Potency entry is “inactive”. Then `CCN(C(=O)COC(=O)c1ccc(C=O)cc1)c1c(N)n(Cc2ccccc2)c(=O)[nH]c1=O`, with “inactive”; and `COCCNC(=O)C1CCC(CNS(=O)(=O)c2ccc(F)cc2)CC1` (centres undefined), with “inactive”. `C=CCOC(=O)N1CCN(c2cccc(C(F)(F)F)c2)CC1`: the Potency result is “inactive”. As to `CCOc1ccc(CNC(=O)C2CCCN(S(C)(=O)=O)C2)cc1OC` (centres undefined), the Potency entry was “inactive”.

With `CC(=O)NC(CCCN1C(=O)c2ccccc2C1=O)c1nnn(C)n1` (centres undefined), the Potency entry was “inactive”. In the case of `O=C(CSc1nnc(-c2ccccn2)o1)Nc1ccccc1F` it was “inactive”; in that of `COc1ccc(NC(=O)CN(C)C(=O)c2ccc(=O)[nH]c2)cc1`, “inactive”; in that of `CC1=C(C(=O)OC2CCCC(C)C2)C(c2ccccc2)NC(=O)N1` (centres undefined), “inactive”. As for `CCCC(C)NC(=O)c1ccc(OCc2ccc(Cl)cc2)c(OC)c1` (centres undefined), the Potency entry was “inactive”. In the case of `CC(=O)[C@@H]1[C@@H](C(=O)c2ccc(C)cc2)[C@]2(C(=O)Nc3ccccc32)[C@H]2C=Cc3cc(F)ccc3N12` it was “inactive”; in that of `NC(=O)C1(NC(=O)[C@@H]2CC3(CC(c4cccc(NC(=O)[C@@H]5CCC(=O)N5)c4)=NO3)CN2C(=O)c2ccccc2)CC1` (some centres undefined), “inactive”. For `O=C(CCN1C(=O)c2ccccc2C1=O)Nc1ccc(-c2nc3ccccc3s2)cc1`, the Potency entry was “inactive”.
